According to PubChem BioAssay (Tox21):
Records with an inconclusive call do not appear. A number with no mark means an inactive call. The source made the active and inactive calls. Calls follow the shape of the dose curve; as a rule, active = well fitted cell-killing curve with a large enough effect in the repeat runs; inconclusive = weak or mixed curves, or effect the other way; inactive = no such curve, though single readings can be large or run the other way.

Experiment: qHTS assay for identifying genotoxic compounds that show differential cytotoxicity against isogenic chicken DT40 cell lines with known DNA damage response pathways - wild type cell line (AID 743012); also: nearly all actives have a fitted effect of over 60% in size
Settings: DT40 wild type chicken cells viability, CellTiter-Glo, 40 h; series mostly up to 68.4 µM; activity change, negative = cytotoxicity: at the top concentration
Text: U.S. Tox21 Program National Center for Advancing Translational Sciences [NCATS] NIH Chemical Genomics Center [NCGC] U.S. Environmental Protection Agency [EPA] National Institutes of Environmental Health Sciences [NIEHS] National Toxicology Program [NTP] U.S. Food and Drug Administration [FDA] Tox21 Assay Overview: DNA repair pathways play a critical role in cellular homeostasis by repairing DNA damage induced by endogenous processes and xenobiotics. Isogenic chicken DT40 cell lines deficient in different DNA repair pathways can be used to identify genotoxic compounds and aid in characterizing the nature of the DNA damage induced. Two DNA repair-deficient cell lines with disrupted genes, Rad54/Ku70 or Rev3, were used to screen the Tox21 10K compound library. Possible genotoxicity was based on the presence of a significant increase in cytotoxicity in one or more of the DNA repair-deficient cell lines compared to that observed in the parental DNA repair-proficient cell line. CellTiter Glo viability assay (Promega, Madison, WI) was used to measure cell viability in these cells after compound treatment. This assay includes the data from the wild type cell line.
Tox21 Assay Protocol Summary: 300 DT40 wild type cells in 5 uL/well were dispensed into white, solid-bottom 1536-well plates using a Multidrop Combi (ThermoFisher Scientific, Waltham, MA) dispenser. After the assay plates were incubated at 37 C/5% CO2 for approximately 0.5 hour, 23 nL of compounds dissolved in DMSO, positive controls or DMSO only was transferred into the assay plate by a pintool work station (Kalypsys, San Diego, CA). The assay plates were incubated at 37 C/5% CO2 for 40 hours. After 5 uL per well of CellTiter-Glo reagent was added into each well of the assay plates, the plates were incubated for 30 min at room temperature and the luminescence intensity of the plates was measured using a ViewLux (PerkinElmer, Shelton, CT) plate reader.
% is scaled to controls: 0 for no effect and ±100 for the full control effect; potency is read from the fitted curve at half-maximal effect.

Structure (SMILES)	Potency	activity change, negative = cytotoxicity
CC(C)C(O)(c1ccc(OC(F)(F)F)cc1)c1cncnc1 (stereo not given)	48.4 µM (active)	
C[C@@H](O[C@H]1OCCN(Cc2n[nH]c(=O)[nH]2)[C@H]1c1ccc(F)cc1)c1cc(C(F)(F)F)cc(C(F)(F)F)c1	23.7 µM (active)	
CCN(CC)CCNC(=O)COc1ccc(OC)cc1		-0.549%
Cc1ccc(OC(=O)c2ccccc2O)cc1		1.46%
Cc1ccc(CO)cc1		5.22% [at 95 µM]
CCOC(=O)c1ccccc1C(=C1C=C(Br)C(=O)C(Br)=C1)c1cc(Br)c(O)c(Br)c1		2.28%
C=CC(C)(CCC=C(C)C)OC(=O)CC(C)C (stereo not given)		-17.2%
CC[C@]1(O)C[C@H]2CN(CCc3c([nH]c4ccccc34)[C@@](C(=O)OC)(c3cc4c(cc3OC)N(C=O)[C@H]3[C@@](O)(C(=O)OC)[C@H](OC(C)=O)[C@]5(CC)C=CCN6CC[C@]43[C@@H]65)C2)C1	0.0075 µM (active)	
c1cc(N(CC2CO2)CC2CO2)ccc1Cc1ccc(N(CC2CO2)CC2CO2)cc1 (stereo not given)	3.44 µM (active)	
CC1(C)[C@@H](OC(=O)CCC(=O)O)CC[C@]2(C)[C@H]3C(=O)C=C4[C@@H]5C[C@@](C)(C(=O)O)CC[C@]5(C)CC[C@@]4(C)[C@]3(C)CC[C@@H]12		1.26% [at 31.4 µM]
CC[N+](CC)(CCNC(=O)C(=O)NCC[N+](CC)(CC)Cc1ccccc1Cl)Cc1ccccc1Cl		14.5%
Cc1ccccc1S	34.6 µM (active)	
C[C@@H]1CN(CCCn2c3ccccc3c3ccccc32)C[C@H](C)N1	9.44 µM (active)	
CCC1NC(=O)c2cc(S(N)(=O)=O)c(Cl)cc2N1 (stereo not given)		18.2% [at 31.4 µM]
CCC(=O)OC		9.3% [at 95 µM]
O=[N+]([O-])c1cc(C2CCCCC2)c(O)c([N+](=O)[O-])c1	17.2 µM (active)	
O=C(/C=C/c1ccccc1)OCCc1ccccc1		9.84%
COc1cc(N)c(Cl)cc1C(=O)NC1CCN(CCCOc2ccc(F)cc2)CC1OC (stereo not given)	11.4 µM (active)	
O=C(OC(=O)c1ccccc1)c1ccccc1		0.402% [at 95 µM]
CCCC(C(=O)OCCN(CC)CC)(c1ccccc1)c1ccccc1	8.41 µM (active)	

Structure (SMILES)	Potency	activity change, negative = cytotoxicity
CC1(CN2CCC(n3c(=O)[nH]c4ccccc43)CC2)OCc2ccccc2-n2cccc21 (stereo not given)	21.1 µM (active)	
CC1(C)S[C@@H]2[C@H](NC(=O)C(c3ccccc3)S(=O)(=O)O)C(=O)N2[C@H]1C(=O)O (stereo not given in full)		6.34%
CCC(OCCCOC)OC(C)=O (stereo not given)		3.42% [at 95 µM]
C=COCC(C)C		0.379% [at 95 µM]
CC(C)(c1ccccc1)c1ccccc1		-0.44%
O=C1NCCN1CCO		9.13% [at 95 µM]
O=C(O)CCC(=O)C(=O)O	inactive	
CC(=O)NC1(c2cccc(F)c2)CCN(CC[C@@]2(c3ccc(Cl)c(Cl)c3)CN(c3ccccc3)C(=O)CO2)CC1	43.4 µM (active)	
Cc1cc(C)c(N)cc1C		8.3%
CCCCN1CCCC1C(=O)Nc1c(C)cc(C)cc1C (stereo not given)	16.8 µM (active)	
C=C(C)C(=O)OCCCCCCCCCCCCC		-2.32%
C=C(C)C(=O)OCCOCCOC(=O)C(=C)C		12.3%
CCC(C)COC(C)=O (stereo not given)		-7.25%
CC1(C)O[C@@H]2C[C@H]3[C@@H]4C[C@H](F)C5=CC(=O)C=C[C@]5(C)[C@H]4[C@@H](O)C[C@]3(C)[C@]2(C(=O)CO)O1		13.8% [at 31.4 µM]
CCCCCCNC(=O)n1cc(F)c(=O)[nH]c1=O	8.41 µM (active)	
C/C=C\C/C=C/CCCCCCCCOC(C)=O	27.3 µM (active)	
CN1C[C@H](C(=O)N[C@]2(C)O[C@@]3(O)[C@@H]4CCCN4C(=O)[C@H](Cc4ccccc4)N3C2=O)C[C@@H]2c3cccc4[nH]cc(c34)C[C@H]21	23.7 µM (active)	
CCCCCCCCCI		21.4% [at 95 µM]
Cc1cc(=O)c2c(O)c3c(O)cc(=O)c4c3c3c(cc(O)c1c23)C(C)(C)C=4O	0.944 µM (active)	
CN1C(=O)OC(C)(C)C1=O	inactive	
